# CYP2C19 inhib – blocks human cytochrome P450 2C19; inhibition, % at 5 µM; 96,000 tested, 21% active; CYP2C19 Supersomes, luciferin-H EGE luminescence, 30 min; P33261;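 active = CYP2C19 inhibition above a set limit at 5 µM in the primary screen, cut at about 50% in these data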;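 also: plate controls were negative control wells for no effect and 2.5 mM tranylcypromine positive control for full effect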
# CYP2C9 inh – human CYP2C9 inhibition; CYP2C9 Supersomes, luciferin-H conversion, luminescence; inhibition, % at 5 µM; 96,000 tested, 20% active; AID 777;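 active = blocking of liver enzyme CYP2C9 beyond about 50% at 5 µM, limit read from the data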
# CYP2C9 activ – CYP2C9 (human) activation | 96,000 tested, 1.4% active | activation factor at 5 µM | recombinant CYP2C9, luciferin-H conversion, luminescence; active compounds read high; factor 1 = untreated enzyme, 0 = blocked | P11712 | AID 1024;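 active = activation factor of 2 or more for CYP2C9 at a 5 µM dose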;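 also: 0 = sulfaphenazole-blocked wells and 1 = vehicle-only wells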
# Cav32 inh – human Cav3.2 channel inhibition, primary screen; O95180; Cav3.2-expressing cells, Fluo-4 calcium fluorescence FDSS; active compounds read low; B-score at 10 µM; 100,000 tested, 4% active;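 active = single-dose well whose peak fluorescence ratio is a statistical outlier from its plate by either plate-standardised score or position-corrected B-score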
# CYP2C19 act – increases human CYP2C19 enzyme activity; recombinant CYP2C19, luciferin-H EGE luminescence; active compounds read high; 0 = fully inhibited enzyme, 1 = untreated enzyme; activation factor at 5 µM; 96,000 tested, under 10 active; AID 1025;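 active = activation factor of at least 2 at 5 µM in the primary screen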;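 also: 0 = wells with 2.5 mM tranylcypromine and 1 = vehicle-only wells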
# Starred values were filed as active, the others as inactive; . = no result given. Sampled rows, rich in hits. Any-hit rate of the full collection: about 27%.
SMILES,CYP2C19 inhib,CYP2C9 inh,CYP2C9 activ,Cav32 inh,CYP2C19 act
O=S(=O)(c1ccc(NCCc2c[nH]c3ccccc23)nc1)N1CCOCC1,51*,28,0.7,-0.75,0.5
Cc1ccccc1C(=O)Nc1ccc2nc3n(c(=O)c2c1)CCC3,-14,-4,1,2.3,1.1
NS(=O)(=O)c1cccnc1Nc1cccc(Cl)c1Cl,25,4,1,-0.33,0.7
Cc1c(NC(=O)c2cccc(NC(=O)c3ccco3)c2)cccc1C(=O)O,-2,-15,1.2,0.44,1
Cc1cc(C)nc(Sc2c(C)n[nH]c2C)n1,0,-57,1.6,0.17,1
N#Cc1nc(-c2cccs2)oc1NCc1ccccc1Cl,20,57*,0.4,.,0.8
COc1ccc(-n2c(Cc3cccn3C)nnc2SCC(=O)Nc2ccc(C)cc2C)cc1,31,38,0.6,-6.3*,0.7
CCCc1cc(C(=O)Nc2sc3c(c2C#N)CCC3)no1,-18,21,0.8,.,1.2
Cc1cc(NC(=O)Cn2c(=O)c3c(ncn3CCC(C)C)n(Cc3ccccc3)c2=O)no1,.,.,.,-1.7,.
CCCCN(C)CCNC(=O)Cn1ncc2c(=O)oc3ccc(C)cc3c21,-4,-2,1,0.038,1
O=C(COC(=O)c1ccc(S(=O)(=O)Nc2ccccc2)cc1)NCc1ccco1,42,75*,0.2,-0.78,0.6
CCCCCn1c(CN2CCN(c3cccc(Cl)c3)CC2)nc2c1c(=O)[nH]c(=O)n2C,44,59*,0.4,-1.5,0.6
CC(/C=C/c1cccs1)=C\C(=O)O,-13,-1,1,-0.37,1.1
Cc1cccc2cc(COC(=O)C(C)(C)C)c(=O)[nH]c12,20,-33,1.3,0.52,0.8
COCCn1nnnc1SCC(=O)c1ccccc1,67*,-89,1.9,-0.24,0.3
COC(=O)C1=CN(C(C)C)C=C(C(=O)OC)C1c1cc2c(cc1Br)OCO2,60*,26,0.7,-0.91,0.4
O=C(COC(=O)c1cc(S(=O)(=O)N2CCc3ccccc3C2)ccc1Cl)NCc1ccco1,40,66*,0.3,-3.5,0.6
COc1cc(NC(=O)CN2CCN(Cc3ccc4c(c3)OCO4)CC2)cc(OC)c1,49,47,0.5,.,0.5
COc1ccc(-c2nc3c(n2O)CCCC3=O)cc1OC,-5,-7,1.1,0.4,1.1
CCOC(=O)C1=C(N)OC2=C(C(=O)CCC2)C1c1ccco1 (configuration not stated),19,16,0.8,2.2,0.8
COC(=O)c1ccccc1NS(=O)(=O)c1ccc(O)c(C(=O)O)c1,9,91*,0.1,0.78,0.9
CCOc1cc(C2Nc3cccc4cccc(c34)N2)ccc1O,69*,38,0.6,0.22,0.3
CC(=O)Nc1ccc(NS(=O)(=O)c2ccc(Cl)c(C(=O)O)c2)cc1,4,-6,1.1,0.22,1
O=C(NCc1cccc(Cl)c1)c1cccc(C(F)(F)F)c1,62*,-31,1.3,0.025,0.4
CCCn1c(N)c(N2CCCCC2)c(=O)n(CC(=O)Nc2ccccc2C)c1=O,38,53*,0.5,0.25,0.6
SMILES,CYP2C19 inhib,CYP2C9 inh,CYP2C9 activ,Cav32 inh,CYP2C19 act
Cn1c(SCCCC(=O)c2ccccc2)nnc1-c1ccncc1,68*,54*,0.5,0.89,0.3
CCOC(=O)C1=NN(C(=O)Nc2cccc(C(F)(F)F)c2)C2C(=O)N(c3cccc(C(F)(F)F)c3)C(=O)C12 (configuration not stated),35,45,0.6,-5.7*,0.6
CCOC(=O)Cn1c(CN(C)Cc2ccccc2)nc2c1c(=O)n(C)c(=O)n2C,.,.,.,-0.59,.
O=C(Nc1cccc(Cl)c1)Nc1ccc(Cl)cn1,-1,4,1,1.5,1
O=C(Cc1ccccc1)CC1(O)C(=O)Nc2ccccc21 (configuration not stated),12,-30,1.3,2.2,0.9
CCOc1ccc(S(=O)(=O)N2CCN(c3ccc(C)cc3C)CC2)cc1,54*,80*,0.2,-4.7,0.5
COc1ccc(C2CC(C(F)(F)F)n3nc(C(=O)O)c(Br)c3N2)cc1 (configuration not stated),-10,-5,1.1,1.6,1.1
C(=N\n1cnnc1)/c1ccc(N2CCOCC2)s1,60*,19,0.8,0.29,0.4
Cc1nc(SCC(=O)NCc2ccc3c(c2)OCO3)c(C#N)c2c1CCCC2,84*,87*,0.1,-4*,0.2
CCc1nc(SCc2nc3ccccc3[nH]2)c2oc3ccccc3c2n1,100*,98*,0,-1.6,0

# Screening results from PubChem BioAssay.
